From PubChem BioAssay
Calls of active or inactive are those of the source. Unless noted, how the calls were made is not given here.

Legend:
[1] = A549 cell viability effects, profiling panel, calcein-AM fluorescence, 48 h, basal (AID 1162); settings: higher = more signal; further: test concentration not given here
[2] = adipocyte viability effects, profiling panel, cell-based, 3T3-L1 adipocytes, calcein-AM fluorescence, 48 h, basal (AID 1163); settings: 3T3-L1 adipocytes viability, higher = more signal; further: test concentration not given here
[3] = HepG2 cell viability effects, profiling panel, calcein-AM fluorescence, 48 h, basal (AID 1164); settings: higher = more signal; further: test concentration not given here
[4] = MM1S cell viability effects, profiling panel, calcein-AM fluorescence, 48 h, basal (AID 1165); settings: higher = more signal;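 further: viability of MM1S multiple myeloma cells under basal unstimulated conditions; test concentration not given here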
[5] = basal RPMI8226 viability, no added stimulus, profiling panel, cell-based, calcein-AM fluorescence, 48 h, PK04 Diversity Set (AID 1166); settings: RPMI8226 myeloma viability, higher = more signal;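 further: cells grown under basal conditions without added stimulus; test concentration not given here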
[6] = basal HepG2 mitochondrial membrane potential changes, profiling panel, cell-based, JC-1 fluorescence, 24 h, 100 nL compound (AID 1167); settings: higher = more signal; further: test concentration not given here
[7] = basal 3T3-L1 adipocyte mitochondrial potential changes, profiling panel, cell-based, JC-1 fluorescence, 3T3-L1 adipocytes, 24 h, 100 nL compound (AID 1168); settings: JC-1 mitochondrial fluorescence, higher = more signal, called active from +8 up or from −8 down; further: test concentration not given here
[8] = basal RPMI8226 mitochondrial membrane potential changes, profiling panel, cell-based, JC-1 fluorescence, 24 h, 100 nL compound (AID 1169); settings: RPMI8226 myeloma, JC-1 mitochondrial potential fluorescence, higher = more signal; further: test concentration not given here
[9] = basal MM1S mitochondrial membrane potential changes, profiling panel, cell-based, JC-1 fluorescence, 24 h, 100 nL compound (AID 1170); settings: higher = more signal; further: test concentration not given here
[10] = A549 lung cancer cell viability effects, profiling panel, resazurin fluorescence, 24 h, PK04 Diversity Set (AID 1171); settings: higher = more signal, called active from +8 up or from −8 down; further: test concentration not given here
[11] = HepG2 liver cancer cell viability effects, profiling panel, resazurin fluorescence, 24 h, PK04 Diversity Set (AID 1172); settings: higher = more signal; further: test concentration not given here
[12] = basal S. cerevisiae growth modulation, no modifier, primary screen, OD600, strain BY4716, 24 h, basal condition (AID 1173); settings: OD600, 24 h, higher = more signal, called active from +8 up or from −8 down
[13] = MM1S myeloma cell viability, profiling panel, resazurin fluorescence, basal, 24 h, PK04 Diversity Set (AID 1174); settings: higher = more signal, called active from +8 up or from −8 down;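 further: MM1S multiple myeloma cell line; test concentration not given here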
[14] = molecular target: Dihydroorotate dehydrogenase (quinone), mitochondrial (Plasmodium falciparum (isolate 3D7)) (UniProt Q08210); experiment: PfDHODH enzyme inhibitors, primary screen, biochemical, C-terminal His tag, absorbance 600 nm (AID 1175); settings: DCIP absorbance 600 nm, higher = more signal, called active from +8 up or from −8 down;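 further: recombinant parasite enzyme with a five histidine tag at its C terminus; test concentration not given here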
Chain of Dihydroorotate dehydrogenase (quinone), mitochondrial (Plasmodium falciparum (isolate 3D7)) (Q08210 whole entry, looked up): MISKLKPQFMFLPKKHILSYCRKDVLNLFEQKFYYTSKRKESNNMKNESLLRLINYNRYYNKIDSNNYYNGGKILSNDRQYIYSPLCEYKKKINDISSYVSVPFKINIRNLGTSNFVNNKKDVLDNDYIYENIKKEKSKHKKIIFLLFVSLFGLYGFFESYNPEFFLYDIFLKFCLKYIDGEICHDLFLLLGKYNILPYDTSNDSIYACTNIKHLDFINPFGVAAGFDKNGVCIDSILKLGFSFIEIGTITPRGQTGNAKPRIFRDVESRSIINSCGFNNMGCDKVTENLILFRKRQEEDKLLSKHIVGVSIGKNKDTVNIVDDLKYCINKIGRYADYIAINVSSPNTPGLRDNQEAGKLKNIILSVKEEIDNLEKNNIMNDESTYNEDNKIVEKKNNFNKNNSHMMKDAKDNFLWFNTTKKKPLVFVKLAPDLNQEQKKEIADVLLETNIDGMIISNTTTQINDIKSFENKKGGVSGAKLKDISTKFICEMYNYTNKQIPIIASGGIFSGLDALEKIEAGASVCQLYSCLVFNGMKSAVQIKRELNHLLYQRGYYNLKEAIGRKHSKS

[15] = P. aeruginosa biofilm formation inhibitors, primary screen, strain PAO1, LB-PBS medium, absorbance 600 nm (AID 1176); further: test concentration not given here; settings: P. aeruginosa PAO1 growth/biofilm, A600, 12 h; higher = more signal
[16] = S. cerevisiae RM11-1a growth modifiers, primary screen, strain RM11-1a, OD600, basal, 24 h (AID 1177); settings: OD600, 24 h, higher = more signal, called active from +8 up or from −8 down;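 further: cultures grown under basal conditions with no added stressor; test concentration not given here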
[17] = E. coli acrAB mutant growth effects, primary screen, E. coli filamentation inducers, strain DRC39, OD650, 24 h (AID 1178); settings: higher = more signal, called active from +8 up or from −8 down;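 further: growth measured as culture turbidity by optical density at 650 nm; test concentration not given here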
[18] = E. coli acrAB mutant growth effects, primary screen, E. coli filamentation inducers, strain DRC39, OD650, 48 h (AID 1179);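 further: screen aims at cell division blockers that make cells filament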; settings: E. coli DRC39 delta-acrAB growth, higher = more signal, called active from +8 up or from −8 down
[19] = RPMI8226 myeloma cell viability, profiling panel, resazurin fluorescence, basal, 24 h, PK04 Diversity Set (AID 1180); settings: higher = more signal;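 further: RPMI8826 multiple myeloma cell line at 5000 cells per well; test concentration not given here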
[20] = molecular target: E3 ubiquitin-protein ligase XIAP (Homo sapiens) (UniProt P98170); experiment: XIAP binders, primary screen, biophysical, small-molecule microarray, fluorescence 635 nm (AID 1181); settings: small-molecule microarray binding, higher = more signal;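 further: score merges 667 nm emission and signal to noise over triplicate slides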
Chain of E3 ubiquitin-protein ligase XIAP (Homo sapiens) (P98170 whole entry, looked up): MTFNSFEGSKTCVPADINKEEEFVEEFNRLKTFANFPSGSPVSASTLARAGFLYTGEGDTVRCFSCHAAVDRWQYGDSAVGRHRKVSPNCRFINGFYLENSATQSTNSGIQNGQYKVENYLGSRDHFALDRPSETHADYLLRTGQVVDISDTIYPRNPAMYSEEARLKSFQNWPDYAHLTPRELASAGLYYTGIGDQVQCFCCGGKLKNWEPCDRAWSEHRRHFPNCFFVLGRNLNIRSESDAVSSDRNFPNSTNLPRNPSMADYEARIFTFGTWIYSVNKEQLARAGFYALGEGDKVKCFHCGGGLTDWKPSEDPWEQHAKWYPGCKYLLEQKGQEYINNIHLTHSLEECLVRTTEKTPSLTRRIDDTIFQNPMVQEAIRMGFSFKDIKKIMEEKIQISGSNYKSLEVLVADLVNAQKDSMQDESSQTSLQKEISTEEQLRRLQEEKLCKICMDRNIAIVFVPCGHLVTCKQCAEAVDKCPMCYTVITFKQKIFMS

Structure (SMILES): COc1ccc(C#Cc2ccc3c(c2)[C@]2(C(=O)N3)[C@H](C(=O)N3CCCCCCC3)[C@H]3C(=O)O[C@H](c4ccccc4)[C@H](c4ccccc4)N3[C@@H]2c2ccc(O)cc2)cc1
- z-score [1]: -0.636
- z-score [2]: 1.61
- z-score [3]: -0.984
- z-score [4]: 0.171
- z-score [5]: -1.05
- z-score [6]: -1.2
- z-score [7]: 1.34 (inactive)
- z-score [8]: -0.582
- z-score [9]: -0.191
- z-score [10]: 0.601 (inactive)
- z-score [11]: 0.629
- z-score [12]: 0.299 (inactive)
- z-score [13]: 0.697 (inactive)
- composite z-score [14]: -8.52 (active)
- z-score [15]: 1.19 (inactive)
- z-score [16]: 0.136 (inactive)
- z-score [17]: -0.45 (inactive)
- z-score [18]: -0.601 (inactive)
- z-score [19]: 0.428
- composite z-score [20]: -0.0149

Structure (SMILES): CC(=O)NCCCC[C@@H]1NC(=O)[C@H]2C[C@@H](C(=O)NCCCCCNC(=O)CS)[C@@H](c3cccc(OCCO)c3)N2C1=O
- z-score [1]: -0.227
- z-score [2]: -0.146
- z-score [3]: 0.0877
- z-score [4]: 0.0637
- z-score [5]: -0.433
- z-score [6]: 1.09
- z-score [7]: -0.286 (inactive)
- z-score [8]: -0.428
- z-score [9]: 0.0573
- z-score [10]: -0.496 (inactive)
- z-score [11]: -0.223
- z-score [12]: 0.332 (inactive)
- z-score [13]: -0.0374 (inactive)
- composite z-score [14]: 0.657 (inactive)
- z-score [15]: 0.559 (inactive)
- z-score [16]: -0.39 (inactive)
- z-score [17]: -0.0744 (inactive)
- z-score [18]: 0.382 (inactive)
- z-score [19]: -0.653
- composite z-score [20]: 2.75

Structure (SMILES): C[C@]1(C(=O)O)c2ccccc2C(=O)N(Cc2ccc(OC(F)(F)F)cc2)[C@H]1c1ccc(CO)cc1
- z-score [1]: 0.0055
- z-score [2]: 0.755
- z-score [3]: -0.167
- z-score [4]: -0.24
- z-score [5]: -1.48
- z-score [6]: 0.248
- z-score [7]: -1.18 (inactive)
- z-score [8]: -0.0611
- z-score [9]: 0.057
- z-score [10]: 0.244 (inactive)
- z-score [11]: 0.0448
- z-score [12]: -0.847 (inactive)
- z-score [13]: 0.0944 (inactive)
- composite z-score [14]: -0.295 (inactive)
- z-score [15]: 0.0993 (inactive)
- z-score [16]: -0.475 (inactive)
- z-score [17]: 0.248 (inactive)
- z-score [18]: -0.0775 (inactive)
- z-score [19]: 0.441
- composite z-score [20]: 0.265

Structure (SMILES): Cc1ccc([C@H]2C(C(=O)O)=C[C@@H](C(C)(C)C)N2S(=O)(=O)c2ccc(C)cc2)cc1
- z-score [1]: -0.728
- z-score [2]: -0.85
- z-score [3]: -0.338
- z-score [4]: 0.0315
- z-score [5]: -0.4
- z-score [6]: -0.892
- z-score [7]: -0.38 (inactive)
- z-score [8]: -0.0701
- z-score [9]: -1.19
- z-score [10]: -0.654 (inactive)
- z-score [11]: -0.553
- z-score [12]: -0.405 (inactive)
- z-score [13]: -0.648 (inactive)
- composite z-score [14]: -0.241 (inactive)
- z-score [15]: 0.353 (inactive)
- z-score [16]: -0.0566 (inactive)
- z-score [17]: -1.36 (inactive)
- z-score [18]: -0.387 (inactive)
- z-score [19]: -2.49
- composite z-score [20]: 0.193

Structure (SMILES): COC(=O)C(CC#Cc1ccc2c(c1)[C@]1(C(=O)N2)[C@H](c2ccc(O)cc2)N2[C@H](c3ccccc3)[C@H](c3ccccc3)OC(=O)[C@H]2[C@@H]1C(=O)N1CCCCCCC1)C(=O)OC
- z-score [1]: 1.58
- z-score [2]: 0.581
- z-score [3]: 1.98
- z-score [4]: 0.362
- z-score [5]: -2.56
- z-score [6]: 0.945
- z-score [7]: -0.174 (inactive)
- z-score [8]: -0.799
- z-score [9]: -0.158
- z-score [10]: -0.636 (inactive)
- z-score [11]: -0.123
- z-score [12]: 0.303 (inactive)
- z-score [13]: -0.961 (inactive)
- composite z-score [14]: -7.28 (inactive)
- z-score [15]: 1.6 (inactive)
- z-score [16]: 0.27 (inactive)
- z-score [17]: 0.196 (inactive)
- z-score [18]: -0.0767 (inactive)
- z-score [19]: -3.94
- composite z-score [20]: 0.557

Structure (SMILES): CCCCC(=O)N(CCN1CCOCC1)[C@@H]1CC(C(=O)NCCO)=C[C@H](Oc2c(I)cc(CO)cc2OC)[C@H]1O
- z-score [1]: 1.5
- z-score [2]: -1.07
- z-score [3]: 0.569
- z-score [4]: 0.135
- z-score [5]: -0.157
- z-score [6]: -0.959
- z-score [7]: -0.716 (inactive)
- z-score [8]: -0.277
- z-score [9]: -0.109
- z-score [10]: -0.0043 (inactive)
- z-score [11]: 0.246
- z-score [12]: -1.23 (inactive)
- z-score [13]: 0.0671 (inactive)
- composite z-score [14]: 0.229 (inactive)
- z-score [15]: 0.118 (inactive)
- z-score [16]: 0.615 (inactive)
- z-score [17]: 1.34 (inactive)
- z-score [18]: 1.15 (inactive)
- z-score [19]: 0.29
- composite z-score [20]: -0.22

Structure (SMILES): COC(=O)[C@@]1(Cc2ccc(F)cc2)[C@H]2c3cc(C(=O)N4CCCC4)n(C)c3C[C@H]2CN1C(=O)c1ccccc1
- z-score [1]: -0.893
- z-score [2]: 0.502
- z-score [3]: -0.429
- z-score [4]: -1.63
- z-score [5]: -1.01
- z-score [6]: 1.29
- z-score [7]: -1 (inactive)
- z-score [8]: -0.392
- z-score [9]: -0.206
- z-score [10]: 1.13 (inactive)
- z-score [11]: 0.0015
- z-score [12]: -1.24 (inactive)
- z-score [13]: -0.698 (inactive)
- composite z-score [14]: -0.316 (inactive)
- z-score [15]: 0.523 (inactive)
- z-score [16]: 0.309 (inactive)
- z-score [17]: -0.359 (inactive)
- z-score [18]: -0.482 (inactive)
- z-score [19]: -0.069
- composite z-score [20]: 0.49

Structure (SMILES): COC(=O)C1N=C(c2ccc(OCCCO)cc2)N(c2ccccc2)O1 (stereo not given)
- z-score [1]: 0.893
- z-score [2]: 1.16
- z-score [3]: 0.634
- z-score [4]: -0.943
- z-score [5]: 0.5
- z-score [6]: 0.684
- z-score [7]: -0.407 (inactive)
- z-score [8]: -0.44
- z-score [9]: 0.042
- z-score [10]: 0.953 (inactive)
- z-score [11]: 0.863
- z-score [12]: -1.41 (inactive)
- z-score [13]: -0.279 (inactive)
- composite z-score [14]: -1.24 (inactive)
- z-score [15]: -1.1 (inactive)
- z-score [16]: 0.061 (inactive)
- z-score [17]: 0.642 (inactive)
- z-score [18]: -0.0518 (inactive)
- z-score [19]: 1.22
- composite z-score [20]: -0.0118
